High-throughput results from PubChem.
UBC13 inh – UBC13 polyubiquitin chain formation inhibitors, primary screen, biochemical, TR-FRET, uHTS; Ubiquitin-conjugating enzyme E2 N (Homo sapiens), P61088; inhibition, % at 20 µM; 330,000 tested, 0.47% active; AID 485273, 2010; in the data active = inhibition above about 45%, passing the limit was not always enough
HGIII-sPLA2 inh – human group III sPLA2 inhibitors, primary screen, biochemical, QFRET, BODIPY PC-A2 liposome substrate. QFRET BODIPY PC-A2 liposome hydrolysis, fluorescence. 370,000 tested, 0.56% active. Group 3 secretory phospholipase A2 (Homo sapiens), Q9NZ20. inhibition, % at 12.2 µM;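 active = inhibition above mean plus 3 SD of compounds lying within the high and low control bounds, cut at about 19% in these data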
Target sequence (Q9NZ20 whole entry, looked up): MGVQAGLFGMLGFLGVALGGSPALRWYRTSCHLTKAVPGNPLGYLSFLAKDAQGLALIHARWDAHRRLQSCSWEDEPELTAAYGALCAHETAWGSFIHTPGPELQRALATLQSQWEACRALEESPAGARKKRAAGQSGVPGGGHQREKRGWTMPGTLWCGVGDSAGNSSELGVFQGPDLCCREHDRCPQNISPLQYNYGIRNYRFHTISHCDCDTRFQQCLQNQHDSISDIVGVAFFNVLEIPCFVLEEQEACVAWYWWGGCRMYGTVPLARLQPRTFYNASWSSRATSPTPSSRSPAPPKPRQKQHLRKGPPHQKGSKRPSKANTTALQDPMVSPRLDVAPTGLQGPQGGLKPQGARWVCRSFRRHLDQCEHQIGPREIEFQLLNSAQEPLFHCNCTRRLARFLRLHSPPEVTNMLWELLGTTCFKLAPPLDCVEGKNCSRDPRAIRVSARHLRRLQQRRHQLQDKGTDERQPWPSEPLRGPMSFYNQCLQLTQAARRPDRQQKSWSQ
NR3A LBD binder – binders of NR3A ligand-binding domain, primary screen, biophysical, differential scanning fluorimetry, uHTS | Glutamate receptor ionotropic, NMDA 3A (GRIN3A) ligand-binding domain | NR3A LBD differential scanning fluorimetry, Tm shift; 0% = protein alone, 100% = glycine-bound protein | Tm shift relative to glycine control, % at 25 µM | 340,000 tested, 2.5% active | AID 1259313, 2017;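 active = melting temperature shift of at least 10% of the positive control shift, at one fixed dose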
SUMO HTRF inh – inhibitors of in vitro SUMOylation cascade, primary screen, biochemical, HTRF, uHTS; SUMO-conjugating enzyme UBC9 (Homo sapiens), P63279; HTRF SUMOylation assay, SAE1/SAE2 + UBC9; inhibition, % at 35 µM; 290,000 tested, 0.36% active; in the data active = inhibition above about 50%, passing the limit was not always enough
A number is an active result; i = inactive; nt = no result given. Most compounds without a hit are left out; they make up all but 3.3% or so of the library.

SMILES | UBC13 inh | HGIII-sPLA2 inh | NR3A LBD binder | SUMO HTRF inh
Cc1ccccc1NC(c1cccc(Cl)c1)c1nnnn1C1CCCCC1 (configuration not stated) | i | i | 13 | i
COc1cccc(-c2nnc(SCC(=O)Nc3ccc(OCc4ccccc4)cc3)n2Cc2ccco2)c1 | nt | i | nt | nt
CCOC(=O)[C@]12CCCCC/C=C\1N(Cc1ccc(OC)cc1)C(=O)[C@H]2CC(=O)N1CCN(C(=O)c2ccco2)CC1 | nt | i | nt | nt
Oc1ccc2c(c1)c1ccccc1c1ncccc21 | nt | i | 31 | nt
CCCCCCNC(=O)C1CSCCS(=O)(=O)N1Cc1ccc(C)cc1 (configuration not stated) | nt | i | nt | nt
CC(/C=N/NC(=O)CSc1nnc(SCc2ccc(C)cc2)s1)=C\c1ccco1 | nt | i | nt | nt
Fc1ccc(N2CCN(C3=Nc4ccccc4Sc4ccccc43)CC2)cc1 | nt | i | nt | nt
O=C(CSc1nc2ccccc2n1Cc1ccccc1Cl)N/N=C\c1cccc(Oc2ccccc2)c1 | nt | i | nt | nt
CCN(CC)c1ccc(NC(=O)/C=C\c2ccccc2Cl)cc1 | i | i | 26 | i
Oc1c(Cl)c(Cl)c2ncccc2c1Cl | nt | i | i | nt
Cc1cccc(C)c1OCC(=O)N=Nc1c(O)[nH]c2ccc(Br)cc12 | i | i | i | 59
Cc1nc2ccccn2c1P(=O)(c1ccccc1)c1ccccc1 | nt | i | nt | nt
COc1ccc(C(CC(=O)N2CCCC(C)C2)c2c(OC)cc(OC)c3c(-c4ccccc4)cc(=O)oc23)cc1 (configuration not stated) | i | i | 16 | i
COC(=O)C1=C(C)N(CC2CC2)C(=NCc2cc(OC)c(OC)c(OC)c2)N[C@H]1c1ccccc1 | i | nt | i | i
COc1ccccc1Nc1nc(NCc2ccco2)c2ccccc2n1 | i | i | i | i
CCCCOCCCNC(=O)C[C@H]1C[C@@]2(C(=O)OC)C(=C[C@H](C(C)(C)C)O[C@@H]2C)N(Cc2cccc3ccccc23)C1=O | nt | i | nt | nt
CC1CCCCN1S(=O)(=O)c1ccc(C(=O)N(CCCN(C)C)c2nc3ccc(Br)cc3s2)cc1 (configuration not stated) | 52 | i | i | i
NC(=O)c1cc2c(s1)-c1cc(Cl)ccc1SC2 | i | i | 46.7 | i
COc1ccccc1NS(=O)(=O)c1ccc(NC(=O)N2CCCCC2)cc1 | i | i | 13 | i
O=C(/C(N=Nc1cccc(C(F)(F)F)c1)=C(/O)c1cccs1)C(F)(F)F | i | i | 17 | i
Cc1ccccc1N=C1SC(CC(=O)Nc2ccc3ccccc3c2)C(=O)N1Cc1ccccn1 (configuration not stated) | i | i | 22 | i
O=C(NN=C1CCCCCC1)c1c[nH]c2ccccc12 | i | i | 19.6 | i
O=c1c2ccccc2n(Cc2ccco2)n1[C@@H](Cc1ccccc1)Cn1cc(C2CCCC2)nn1 | nt | i | nt | nt
O=C(NCCc1c[nH]c2ccccc12)OCc1cn(Cc2cccc(Cl)c2)nn1 | nt | i | nt | nt
Cc1cc(-c2nnc(SCC(=O)Nc3ccccc3)n2C)no1 | i | i | i | i
SMILES | UBC13 inh | HGIII-sPLA2 inh | NR3A LBD binder | SUMO HTRF inh
COc1ccc(OC)c(Nc2nc(N(C)c3ccccc3)nc(N)c2[N+](=O)[O-])c1 | i | i | 12 | i
CN(CC(=O)Nc1ccc(Cl)c(C(F)(F)F)c1)C(=O)COc1cccc2cccnc12 | nt | i | nt | nt
Cc1cccc[n+]1CC(=O)/C=C1\N(C)c2ccccc2C1(C)C | i | i | i | i
O=C(N/N=C/c1c[nH]c2ccccc12)c1cc(-c2ccc3ccccc3c2)n[nH]1 | i | i | 40.6 | i
CCOC(=O)c1c(-c2ccccc2)csc1NC(=O)/C(C#N)=C\c1ccc(O)c(OC)c1 | nt | i | 18 | nt
CCOc1cccc(C(=O)NC(=S)Nc2ccccc2)c1 | i | i | i | i
COc1ccc(/C=C/c2ccc3cccc(O)c3n2)cc1Br | i | i | 37 | i
O=C(CN1CCN(c2nc(-c3ccccc3)cs2)CC1)Nc1ccc(Cl)c(Cl)c1 | nt | i | nt | nt
COc1cc(/C=C/c2ccc3c(Br)cc(Br)c(O)c3n2)ccc1O | nt | i | 16 | i
COc1ccc(NC(=O)Cn2cc(C#N)c3ccccc32)cc1 | i | i | i | i
